For 3 compounds, growth results are on record in PubChem BioAssay (NCI).

The panel holds about 83,000 compounds, 20% with a hit somewhere; the sample as a whole holds those more often.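 How to read the values: 0–100, growth inhibition (40 = 60% inhibited); 0, no net growth; -100 to 0, cell death (-40 = 40% of starting cells died; -100 = all dead).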 The source made the active and inactive calls. Rule for the calls: active = growth percent below 10; inactive = the rest.

The subject of the assay is MDA-MB-468 breast. Briefly: NCI-60 one-dose screen, 48 h (100 = growth as untreated, 0 = no growth, -100 = all killed). The note with it: 10 µM unless noted.
Regarding `Ic1ccccc1-c1ccccc1`, the growth was 103% (inactive).

As for `Cc1cc(Nc2ncc(Cl)c(Nc3ccccc3S(=O)(=O)C(C)C)n2)c(OC(C)C)cc1C1CCNCC1`, the growth was -78.1% (active).

With `Nc1ncc(-c2ccc3ncnc(Nc4ccc(F)c(Cl)c4)c3c2)cn1`, the growth was -22.3% (active).
